The text below walks through data of PubChem BioAssay (NCATS).

SMILES strings stand for the structures. Results filed as inconclusive are left out. Entries that show only a call come without a potency. Calls of active or inactive are those of the source. Unless noted, the call rests on the fitted dose curve; in most records, active means well fitted curve in the direction sought with a large enough effect; inconclusive means small, poorly fitted or top-dose-only effect, or another doubt; inactive means no such curve, though single readings can be large; an effect the other way counts as inactive or inconclusive.

For assay [1], the target named is Tyrosine-protein kinase Yes (Homo sapiens) (UniProt P07947). The assay is described as follows: qHTS for small molecule inhibitors of Yes1 kinase: Primary Screen (AID 686947). Further: potency means the concentration at half of the fitted maximal effect; nearly all actives have a fitted effect of over 60% in size. In outline: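 In this qHTS format, inhibition is expressed relative to DMSO controls with enzyme (maximum) and without enzyme (minimum). The 60 min room-temperature reaction uses 0.1 mM ATP, with ADP detected by luminescence.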
Sequence of Tyrosine-protein kinase Yes (Homo sapiens) (P07947 whole entry, looked up): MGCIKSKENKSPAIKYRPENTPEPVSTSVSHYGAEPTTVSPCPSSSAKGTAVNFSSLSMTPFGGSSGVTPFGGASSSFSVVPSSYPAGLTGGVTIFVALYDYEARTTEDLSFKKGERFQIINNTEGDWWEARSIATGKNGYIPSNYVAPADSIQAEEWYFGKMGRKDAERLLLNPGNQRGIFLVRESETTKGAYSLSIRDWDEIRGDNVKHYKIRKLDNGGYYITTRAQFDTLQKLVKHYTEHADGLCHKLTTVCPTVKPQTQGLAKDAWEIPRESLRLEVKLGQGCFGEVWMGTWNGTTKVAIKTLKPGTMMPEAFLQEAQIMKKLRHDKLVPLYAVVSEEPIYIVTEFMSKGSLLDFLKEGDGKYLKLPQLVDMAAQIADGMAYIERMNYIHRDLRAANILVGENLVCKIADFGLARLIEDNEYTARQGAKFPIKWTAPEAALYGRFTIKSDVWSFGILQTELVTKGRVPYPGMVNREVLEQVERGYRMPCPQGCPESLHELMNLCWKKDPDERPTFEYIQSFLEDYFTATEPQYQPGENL
A general note: qHTS replaces the single test concentration by a dilution series.

A short description of assay [2]: qHTS for small molecule inhibitors of Yes1 kinase: Counter Assay (AID 686950).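 Further: no kinase present so only ADP-Glo detection of a fixed ADP amount is tested; luminescence from ADP-Glo reporting ADP in a fixed ATP and ADP mixture.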 The procedure, abridged:
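Measuring interference with ADP-Glo, the assay ran 60 min at room temperature on an ATP/ADP mix lacking enzyme. Values were normalized to ATP-plus-ADP (maximum) and ATP-only (minimum) DMSO controls.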

A short description of assay [3]: P-glycoprotein substrates identified in KB-8-5-11 adenocarcinoma cell line, qHTS therapeutic library screen (AID 1346987). Further: nearly all actives have a fitted effect of over 65% in size. Further: potency means the concentration at half of the fitted maximal effect. In outline:
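Human cervical adenocarcinoma KB-8-5-11 cells, selected in colchicine to over-express P-gp and assayed without it, were exposed for 72 h to titrated compounds. An ATP-based luminescent viability signal gave AC50.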

The target of assay [4] is Glutathione peroxidase 1 (Homo sapiens) (UniProt P07203). The assay is described as follows: Primary qHTS Assay for Inhibitors of Recombinant Selenoprotein Glutathione Peroxidase 1 (GPX1) (AID 1845191). Further: nearly all actives have a fitted effect of over 65% in size. In outline: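 GPX1 10 nM, GR 100 nM, GSH 1 mM, NADPH 0.5 mM, CHP 0.5 mM (final). 30-min cpd preincubation, RT. Ex340/Em450 read t=0, t=15 min.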
Sequence of Glutathione peroxidase 1 (Homo sapiens) (P07203 whole entry, looked up): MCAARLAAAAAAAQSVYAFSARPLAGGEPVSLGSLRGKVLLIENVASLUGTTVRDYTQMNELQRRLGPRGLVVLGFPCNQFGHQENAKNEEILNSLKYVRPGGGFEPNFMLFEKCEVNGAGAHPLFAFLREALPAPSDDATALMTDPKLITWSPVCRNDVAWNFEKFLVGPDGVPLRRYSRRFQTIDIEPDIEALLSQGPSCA
The target in assay [5] is Cytochrome P450 3A4 (Homo sapiens) (UniProt P08684). The assay is described as follows: qHTS Assay for Activators of Cytochrome P450 3A4 (AID 885). Further: nearly all actives have a fitted effect of over 65% in size. In outline:
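Activators are scored by enhanced luminescence from CYP3A4 conversion of luciferin-PPXE (25uM, equal to KM) to luciferin, after 60 min at RT with an NADPH-regenerating system.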

Assay [6] in a line: Confirmation and Secondary Assay for Modulators of Hemoglobin Beta Chain Splicing at IVS2 654 locus (AID 910).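 Further: per-well total GFP intensity by laser scanning cytometry after 2-day treatment.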 In outline:
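HeLa cells stably carrying EGFP interrupted by mutant beta-globin IVS2-654 intron (CMV-driven) were treated with compound for 2 days at 37C; corrected splicing was scored as total peak GFP intensity per well (488 nm excitation, 500-520 nm emission).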

Assay [7] in a line: Confirmation and Secondary Assay for Modulators of Hemoglobin Beta Chain Splicing at IVS2 705 locus (AID 930).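 Further: HeLa cells stably expressing the EGFP-705 splicing reporter; GFP fluorescence per well restored by corrected splicing of the IVS2-705 intron in EGFP.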 The procedure, abridged: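 Splice-correction reporter: EGFP cDNA split by beta-globin intron 2 bearing the 705 mutation, stably in HeLa. Compound incubation 2 days, 37C; fluorescent objects 5-250 µm summed per well.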
Assay [8] in a line: qHTS Assay for Lipid Storage Modulators (AID 1519; calls by dose curve). Particulars: Drosophila S3 cells, BODIPY lipid droplet/cell ratio, laser cytometry, cells loaded with oleic acid. In outline:
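Cells seeded at 5,000 per well were treated with compounds over a concentration series and loaded with oleic acid (400 uM, as added). Lipid droplet fluorescence (488 nm excitation, 500-530 nm channel) was read by laser-scanning cytometry and normalized to 20 uM Triacsin C.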

For assay [9], the target named is Ubiquitin carboxyl-terminal hydrolase 1 (Homo sapiens) (UniProt O94782). The assay can be described thus: Inhibitors of USP1/UAF1: Pilot qHTS (AID 504865).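 Further: rhodamine fluorescence freed from ubiquitin-rhodamine substrate followed over time; top concentration of the series differs between compounds; nearly all actives have a fitted effect of over 35% in size.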 The procedure, abridged:
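Kinetic fluorescence assay: 1nM USP1/UAF1, 15 min compound preincubation, then 150nM Ub-Rho; 480/540 nm.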

A short description of assay [10]: Primary qHTS for inhibitors of nuclear receptor binding SET domain protein 2 (NSD2) in an isogenic RCH-ACV NSD2 p.E1099K mutant (9B) (AID 1645876). Further: potency means the concentration at half of the fitted maximal effect; nearly all actives have a fitted effect of over 70% in size.
Assay [11] can be described thus: Primary qHTS for inhibitors of nuclear receptor binding SET domain protein 2 (NSD2) in an RCH-ACV wild type WT cells (2C) (AID 1645877). Further: potency means the concentration at half of the fitted maximal effect; nearly all actives have a fitted effect of over 70% in size.
Assay [12] relates to Zika virus NS2B-NS3 protease. The assay can be described thus: Primary screen GU AMC qHTS for Zika virus inhibitors (AID 1347154). Further: nearly all actives have a fitted effect of over 70% in size. The procedure, abridged: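 Unlinked Zika NS2B hydrophilic domain/NS3 protease domain noncovalent complex (25 nM final) in 10 mM Tris-HCl pH 8.0, 0.01% Tween 20, with AMC peptide substrate. Fluorescence (ex 340, em 450 nm) change over 15 min, room temperature; percent inhibition fitted to 4-parameter Hill equation.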

Assay [13] has as its target Atrial natriuretic peptide receptor 1 (Homo sapiens) (UniProt P16066). The assay is described as follows: Natriuretic polypeptide receptor (hNpr1) antagonism - Pilot CMLD screen (AID 1347052; calls by dose curve;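 further: HEK293 cells with hNpr1 stimulated by hNppA peptide at 0.1 nM; cGMP level read as GloSensor luciferase luminescence after agonist stimulation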).

Sequence of Atrial natriuretic peptide receptor 1 (Homo sapiens) (P16066 whole entry, looked up): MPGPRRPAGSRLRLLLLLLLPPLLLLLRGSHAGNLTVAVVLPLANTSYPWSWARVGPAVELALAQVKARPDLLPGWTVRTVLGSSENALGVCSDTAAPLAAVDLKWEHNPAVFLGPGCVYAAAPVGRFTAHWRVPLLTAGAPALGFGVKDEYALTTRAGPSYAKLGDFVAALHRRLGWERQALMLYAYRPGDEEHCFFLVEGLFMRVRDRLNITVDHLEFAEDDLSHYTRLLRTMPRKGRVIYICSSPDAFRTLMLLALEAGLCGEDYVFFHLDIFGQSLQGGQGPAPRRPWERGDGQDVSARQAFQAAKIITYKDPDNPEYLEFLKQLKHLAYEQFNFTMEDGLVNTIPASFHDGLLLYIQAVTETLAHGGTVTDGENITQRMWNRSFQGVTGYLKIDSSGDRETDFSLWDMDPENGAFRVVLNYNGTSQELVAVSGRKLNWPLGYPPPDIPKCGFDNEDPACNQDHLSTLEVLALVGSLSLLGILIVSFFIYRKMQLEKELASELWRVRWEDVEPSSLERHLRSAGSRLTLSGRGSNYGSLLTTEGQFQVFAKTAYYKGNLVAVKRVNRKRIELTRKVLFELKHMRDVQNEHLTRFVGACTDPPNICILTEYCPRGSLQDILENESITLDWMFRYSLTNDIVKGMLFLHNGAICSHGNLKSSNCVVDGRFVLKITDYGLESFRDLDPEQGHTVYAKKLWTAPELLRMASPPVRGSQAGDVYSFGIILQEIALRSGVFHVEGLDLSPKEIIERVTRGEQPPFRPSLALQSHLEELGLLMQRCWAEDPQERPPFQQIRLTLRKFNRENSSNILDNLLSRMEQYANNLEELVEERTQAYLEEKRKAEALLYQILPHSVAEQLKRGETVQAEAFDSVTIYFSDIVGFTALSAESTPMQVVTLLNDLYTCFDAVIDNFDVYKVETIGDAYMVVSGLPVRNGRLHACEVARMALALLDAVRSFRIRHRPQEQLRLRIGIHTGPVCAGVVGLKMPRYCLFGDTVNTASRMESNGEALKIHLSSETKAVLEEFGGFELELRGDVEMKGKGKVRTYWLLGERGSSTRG
Sequence of Ubiquitin carboxyl-terminal hydrolase 1 (Homo sapiens) (O94782 whole entry, looked up): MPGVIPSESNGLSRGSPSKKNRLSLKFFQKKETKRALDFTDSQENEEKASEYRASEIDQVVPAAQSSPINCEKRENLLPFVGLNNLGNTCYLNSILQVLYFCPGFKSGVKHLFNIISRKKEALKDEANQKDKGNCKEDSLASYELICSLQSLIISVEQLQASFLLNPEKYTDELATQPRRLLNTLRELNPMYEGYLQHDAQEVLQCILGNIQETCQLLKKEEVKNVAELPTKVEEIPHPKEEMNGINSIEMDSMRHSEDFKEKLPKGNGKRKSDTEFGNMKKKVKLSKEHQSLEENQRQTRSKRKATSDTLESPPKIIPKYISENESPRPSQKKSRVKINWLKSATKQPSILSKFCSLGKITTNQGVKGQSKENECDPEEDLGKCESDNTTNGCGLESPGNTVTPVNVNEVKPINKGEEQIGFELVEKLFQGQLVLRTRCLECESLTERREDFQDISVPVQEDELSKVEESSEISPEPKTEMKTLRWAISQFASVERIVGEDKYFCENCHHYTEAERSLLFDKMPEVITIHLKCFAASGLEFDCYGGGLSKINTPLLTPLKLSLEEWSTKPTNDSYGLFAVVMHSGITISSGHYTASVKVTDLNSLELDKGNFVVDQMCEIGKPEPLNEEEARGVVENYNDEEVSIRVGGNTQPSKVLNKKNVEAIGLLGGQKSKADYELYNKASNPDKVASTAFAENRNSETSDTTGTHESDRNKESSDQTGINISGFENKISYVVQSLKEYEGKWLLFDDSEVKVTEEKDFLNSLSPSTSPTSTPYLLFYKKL
Sequence of Cytochrome P450 3A4 (Homo sapiens) (P08684 whole entry, looked up): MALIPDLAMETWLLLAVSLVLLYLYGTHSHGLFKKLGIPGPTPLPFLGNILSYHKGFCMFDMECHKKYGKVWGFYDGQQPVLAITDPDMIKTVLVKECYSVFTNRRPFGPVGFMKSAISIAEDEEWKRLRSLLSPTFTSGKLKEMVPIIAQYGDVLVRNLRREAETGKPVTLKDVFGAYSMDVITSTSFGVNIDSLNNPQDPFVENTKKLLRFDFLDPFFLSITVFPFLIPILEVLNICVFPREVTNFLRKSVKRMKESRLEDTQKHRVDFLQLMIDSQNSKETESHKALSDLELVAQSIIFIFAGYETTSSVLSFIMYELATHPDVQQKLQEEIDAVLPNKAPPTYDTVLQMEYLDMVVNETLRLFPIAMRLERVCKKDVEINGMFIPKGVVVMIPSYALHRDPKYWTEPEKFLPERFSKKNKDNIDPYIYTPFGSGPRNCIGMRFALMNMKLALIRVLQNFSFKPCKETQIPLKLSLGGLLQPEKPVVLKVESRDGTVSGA

In the case of `NS(=O)(=O)c1cccc(N=Cc2c(O)[nH]c3ccccc23)c1`, the Potency in assay [1] is 10.4 µM (active). Also, in assay [2], the call was inactive. The Potency entry in assay [3] and in [4] was “inactive” throughout.
Regarding `CCCCN(CCCC)C(=S)[S-].CCCCN(CCCC)C(=S)[S-].[Zn+2]`, in [3], the Potency entry is “inactive”.
As to `COc1cc(O)c2c(=O)c(O)c(-c3ccc(O)c(O)c3)oc2c1`, the Potency entry in [5], in [9], in assay [3] and in assay [4] was “inactive” each time. Moreover, the result in assay [6] and in assay [7] was inactive. In addition, in [8] (at 57.5 µM (top of the series)), the activity change, negative = inhibition was 4.09% (inactive). For the same compound, the max response in assay [8] (measured here: cell count channel max response) is -9.74%; in assay [8] (measured here: lipid channel max response) it was -5.25%. Also, the figures for the Potency in assay [10] and in assay [11] were 10.3 µM (active) and 14.6 µM (active), respectively.
With `CN(C)CCOc1ccc(-c2nc(-c3ccc4c(c3)CC/C4=N/O)c(-c3ccncc3)[nH]2)cc1`, the Potency result in assay [3] is “inactive”. Moreover, the Potency in assay [10] is 3.66 µM (active); in assay [11], 7.31 µM (active).
Turning to `O=C1NC(=O)c2cc(Nc3ccc(F)cc3)c(Nc3ccc(F)cc3)cc21`, the Potency in assay [3] is 14.6 µM (active). Moreover, the Potency result in assay [12] and in assay [4] was “inactive” throughout.
On to `COC[C@@H](O)[C@H]1OCc2ccccc2[C@@H]1C=Cc1ccccc1`, for which, in assay [13], the Potency entry was “inactive”.
The same measure, in the same setting: then `COC1=C(C(=O)c2ccccc2)C(=O)[C@@]2(CC=C(C)C)C[C@H](C(=O)OCC(F)(F)F)C(C)(C)[C@@]1(CC=C(C)C)C2=O`, with “inactive”; and `CCN1C(=NCC(C)C)NC(c2cccc(F)c2)C(C(=O)OC)=C1C` (stereo not given), with “inactive”.
On the same count and under the same terms, then `COC(=O)C1=C(C(=O)OC)[C@@H]2N(C)c3ccccc3[C@@]23C[C@@H](CO)N(C(=O)Nc2ccc(C(F)(F)F)cc2)C3=N1`, with “inactive”; and `CC(C)=NO[C@@H](C)CN1CCCc2nc(C)c(C)cc21`, with “inactive”.
Same read-out and setting: then `CC1=CC[C@@H](COc2ccccc2)O[C@@]2(C1)C(=O)N(Cc1ccc(F)cc1)c1cccc(Br)c12`, with “inactive”.
On to `CCN1C(=NCCc2cccs2)N[C@@H](CCc2ccccc2)[C@H](C(=O)NCCc2cccs2)[C@H]1C`, for which the Potency result in assay [13] is “inactive”.
With `CC(CCN1CCc2nc(-c3ccccc3)c(-c3ccccc3)cc2C1)=NO[C@H](C)CN1CCCCc2nc(C)c(C)cc21`, in assay [13], the Potency entry was “inactive”.
